This note sets out measurements from ChEMBL document CHEMBL4296182, “CO-ADD screening of NIH NCI Diversity Set V”.

The test system of test [1] is Staphylococcus aureus. Description: Antibacterial activity against Staphylococcus aureus MRSA ATCC 43300 (CO-ADD:GP_020); MIC in CAMBH media using NBS plates, by Resazurin F(560/590). Format: functional. Particulars: Concentration 20 uM, ASSAY_TEST Inhibition of Bacterial Growth, detection method Resazurin, Fluorescence (ex560/em590), MEDIA CAMHB, plate type 384well, CORNING #3640, time 18 hr.

Test [2] has as its system Acinetobacter baumannii. The test is described as follows: Antibacterial activity against Acinetobacter baumannii ATCC 19606 (CO-ADD:GN_034); MIC in CAMBH media using NBS plates, by Resazurin F(560/590). Type of test: functional. Particulars: Concentration 20 uM, ASSAY_TEST Inhibition of Bacterial Growth, detection method Resazurin, Fluorescence (ex560/em590), MEDIA CAMHB, plate type 384well, CORNING #3640, time 18 hr.

Test [3] concerns Escherichia coli. Description: Antibacterial activity against Escherichia coli ATCC 25922 (CO-ADD:GN_001); MIC in CAMBH media using NBS plates, by Resazurin F(560/590). Type of test: functional. Particulars: Concentration 20 uM, ASSAY_TEST Inhibition of Bacterial Growth, detection method Resazurin, Fluorescence (ex560/em590), MEDIA CAMHB, plate type 384well, CORNING #3640, time 18 hr.

Test [4] deals with Klebsiella pneumoniae. Particulars: Concentration 20 uM; ASSAY_TEST Inhibition of Bacterial Growth; detection method Absorption (OD600); MEDIA CAMHB; plate type 384well; NBS; CORNING #3640; time 18 hr.
The test system of test [5] is Candida albicans. Particulars: 20 µM.
In test [6] the test system is Cryptococcus neoformans. Particulars: Concentration 20 uM; ASSAY_TEST Inhibition of Fungal Growth; detection method Resazurin; Absorption (OD600-OD570); plate type 384well; NBS; CORNING #3640.

Molecules are shown by their SMILES. For part of these data: Potency and affinity values are given separately.

Consider `Cc1cc(S)nc(S)n1`, for which the Inhibition in test [1] is 19.64%; in test [2], -5.84%; in test [3] it was 8.34%; in test [4], 8.54%; in test [5], -0.64%; in test [6], -0.35%.
With `Cc1nc(O)c(Cc2ccccc2O)c(-c2ccccc2)n1`, the Inhibition is 22.69% in test [1]; -8.89% in test [2]; 10.21% in test [3]; 16.82% in test [4]; 2.26% in test [5]; 5.06% in test [6].
`C=C(C)C/N=C/C1(C)CCC(C)=CO1` (stereo unspecified): the Inhibition is -0.35% in test [1]; 0.87% in test [2]; -9.37% in test [3]; 5.17% in test [4]; 1.63% in test [5]; 19.3% in test [6].
Turning to `Cc1nc(N)nc(Nc2ccc(C#N)cc2)c1Br`, the Inhibition was 13.25% in test [1]; -2.28% in test [2]; 22.67% in test [3]; 5.37% in test [4]; 0.12% in test [5]; -9.52% in test [6].
For `O=C(c1ccccc1)c1ccc(Sc2ccc([N+](=O)[O-])cc2)cc1`, the Inhibition in test [1] is 11.06%; in test [2] it was -8.42%; in test [3], 1.44%; in test [4], 19.14%; in test [5], 2.18%; in test [6] it was -2.51%.
In the case of `OCC1(CO)COC2(CCCC2)N1`, the Inhibition in test [1] is 5.01%; in test [2], 0.7%; in test [3] it was 4.05%; in test [4], 19.67%; in test [5] it was -1.93%; in test [6], -8.24%.
Consider `Cc1[nH]c(=O)n(C(C)C)c(=O)c1Br`, for which the Inhibition in test [1] is 12.85%; in test [2], -11.08%; in test [3] it was 12.66%; in test [4], 5.3%; in test [5] it was 0.37%; in test [6] it was -6.73%.
Consider `O=C(O)/C=C\C(=O)Nc1ccc(-c2ccccc2)cc1`, for which the Inhibition was -11.84% in test [1]; 13.91% in test [2]; -6.62% in test [3]; 15.61% in test [4]; 23% in test [5]; -5.96% in test [6].
Take `N=C(N)Nc1nc2cc([N+](=O)[O-])ccc2[nH]1`: the Inhibition is 9.17% in test [1]; -6.93% in test [2]; 5.92% in test [3]; 26.99% in test [4]; -2.1% in test [5]; -6.56% in test [6].
On to `OCCN1CCSC1=S`, for which the Inhibition was 15.14% in test [1]; -9.39% in test [2]; 8.07% in test [3]; 16.39% in test [4]; 1.12% in test [5]; -6.82% in test [6].
With `O=C1c2ccccc2C(=O)c2[nH]cnc21`, the Inhibition was -4.2% in test [1]; -6.06% in test [2]; -19.22% in test [3]; 13.37% in test [4]; 6.65% in test [5]; 21.89% in test [6].
With `C(=N\n1cnnc1)/c1ccc2c(c1)CCC2`, the Inhibition in test [1] is 10.16%; in test [2], -8.61%; in test [3] it was 2.79%; in test [4] it was 9.91%; in test [5], 12.8%; in test [6] it was -5.02%.
On to `CC(C)(c1cc(Cl)c(O)c(CN2CCOCC2)c1)c1cc(Cl)c(O)c(CN2CCOCC2)c1`, for which the Inhibition is -6.13% in test [1]; 0.12% in test [2]; 12.95% in test [3]; 0.6% in test [4]; -1.62% in test [5]; -0.13% in test [6].
On to `O=C1OCC/C1=C\NCCCCCCCCN/C=C1\CCOC1=O`, for which the Inhibition in test [1] is -2.67%; in test [2], 17.83%; in test [3], 3.41%; in test [4], 9.43%; in test [5], 0.08%; in test [6], -12.67%.
Consider `Cc1c(CCO)c(=O)n2n1CCCC2`, for which the Inhibition was -14.7% in test [1]; -6.34% in test [2]; -10.48% in test [3]; 7.18% in test [4]; -0.03% in test [5]; 3.75% in test [6].
`CCCN(CCC)c1ccc(/C=C/c2ccc3cc(OCC)ccc3n2)cc1`: the Inhibition in test [1] is 6.79%; in test [2] it was 8.69%; in test [3], -3.61%; in test [4], 28.88%; in test [5], -0.13%; in test [6], -5.04%.
For `Cn1c(=O)c2c(nc(Oc3ccccc3)n2C)n(C)c1=O`, the Inhibition was 7.55% in test [1]; 11.19% in test [2]; -2.76% in test [3]; 19.27% in test [4]; 7.25% in test [5]; -3.63% in test [6].
Consider `COc1ccc2c(c1)CCCN2C(=N)Nc1ccc(Cl)cc1`, for which the Inhibition in test [1] was -10.2%; in test [2], 2.99%; in test [3], -14.68%; in test [4], 7.66%; in test [5] it was 3.95%; in test [6] it was 6.87%.
In the case of `CC1CCC(C(C)C)C(NC(=O)c2ccncc2)C1` (stereo unspecified), the Inhibition in test [1] is 7.04%; in test [2] it was -17.65%; in test [3], 6.28%; in test [4], 10.65%; in test [5], -0.85%; in test [6], -11.13%.
Turning to `Cc1nccnc1Sc1ccccc1`, the Inhibition in test [1] was 3.9%; in test [2] it was -12.89%; in test [3], 2.25%; in test [4], 5.26%; in test [5] it was 7.15%; in test [6] it was -6.77%.
As to `Nc1ccn(C2OC(CCl)C(O)C2O)c(=O)n1` (stereo unspecified), the Inhibition is 16.82% in test [1]; -8.52% in test [2]; 10.09% in test [3]; 13.7% in test [4]; 0.99% in test [5]; -4.88% in test [6].
Regarding `Cc1ccc(C)c(N2CCN(c3ccncc3N)CC2)c1`, the Inhibition was -5.41% in test [1]; -5.32% in test [2]; 7.02% in test [3]; 8.69% in test [4]; 3.75% in test [5]; -6.74% in test [6].
`OC1COC(OCc2ccccc2)C(O)C1O` (stereo unspecified): the Inhibition in test [1] was 21%; in test [2], -10.71%; in test [3], 8.16%; in test [4] it was 4.56%; in test [5], 0.34%; in test [6] it was -6.82%.
For the molecule `Cc1ccc(C)c(-n2c(-c3ccc(Br)cc3)cs/c2=N\C(=O)c2ccccc2F)c1`, the Inhibition in test [1] was 15.56%; in test [2], -6.11%; in test [3], 6.4%; in test [4], 8.65%; in test [5], 4.24%; in test [6], -4.37%.
Take `c1ccc(Nc2cccc3c(Nc4ccccc4)cccc23)cc1`: the Inhibition was -4.86% in test [1]; -14.93% in test [2]; 9.5% in test [3]; 12.7% in test [4]; -0.47% in test [5]; -1.96% in test [6].
`Cl.O=C(O)c1ccc(NCc2nc3ccccc3[nH]2)cc1`: the Inhibition was 0.21% in test [1]; -0.88% in test [2]; -3.07% in test [3]; 12.5% in test [4]; 1.6% in test [5]; -6.81% in test [6].
